Screening data from PubChem BioAssay.
Integrin act MD: qHTS for Activators of Integrin-Mediated Alleviation for Muscular Dystrophy; AID 624291, 2012; Potency, µM (doses to about 38.3 µM), for the others: at the highest dose activation, actives largely listed as activators; alpha7betagal myoblasts, beta-gal FDG fluorescence, 48 h; actives 0.064% (n = 350,000);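 also: 100% = response of the positive control SU9516; nearly all actives have a fitted effect of over 60% in size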
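alpha7betagal+/- myoblasts (passage 13, 250/well) treated 48 h at 37C with compounds at 1:260 dilution of DMSO stock. Lysed, then beta-galactosidase activity read as FDG fluorescence (ex 480/em 540) after 30 min, with pre-read for autofluorescence.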
VP16 counter: VP16 counterscreen qHTS for inhibitors of ROR gamma transcriptional activity; Drosophila S2 Gal4-VP16 UAS-luciferase, luminescence, 20 h; Potency, µM (top dose mostly 53.6 µM), for inactives: at the highest dose activity, negative = inhibition, usual class: inhibitors; actives 3.5% (n = 310,000); AID 2546, 2010;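 also: Gal4-VP16 expression switched on by copper sulfate through the metallothionein promoter; % is scaled to controls: 0 for no effect and ±100 for the full control effect; nearly all actives have a fitted effect of over 50% in size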
uPA surface inh: qHTS for Inhibitors of Cell Surface uPA Generation. cell surface uPA generation assay, qHTS. Potency, µM (doses to about 38.3 µM), for the others: at the top dose activity change, negative = inhibition, most hits filed as inhibitors. actives 0.31% (n = 330,000). AID 540303, 2011; active = well fitted inhibition curve with a large enough effect; inconclusive = small, poorly fitted or top-dose-only effect; inactive = no such curve, though single readings can be large or run the other way; tested in mouse RAW 264.7 cells; also: % is scaled to controls: 0 for no effect and ±100 for the full control effect; nearly all actives have a fitted effect of over 55% in size
BCR signal inh: qHTS Assay to Find Inhibitors of Chronic Active B-Cell Receptor Signaling. ABC-DLBCL IkBa-CBG/CBR reporter, luminescence ratio, 4 h. Potency, µM (highest dose often 46.1 µM), for the others: at the top dose activity change, negative = inhibition, usual class: inhibitors. actives 0.05% (n = 340,000). AID 493014, 2011; active = well fitted inhibition curve with a large enough effect in the signal ratio, with a control signal flat, not every such curve was filed as active; inconclusive = small, poorly fitted or top-dose-only effect, or effect the other way, or a change in a side signal; the % refers to the signal ratio;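 also: plate controls were basal doxycycline-induced cells for no effect and cells given 10 µM MG132 for full effect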
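Concentration-response series (up to 46 uM) were applied to TMD8 dual-reporter cells for 4 h at 37C with doxycycline. Green/red ratio, after filter-overlap correction, defined %Activity; red signal alone was normalised to basal cells and zero luminescence.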
RORgamma inh: qHTS for inhibitors of ROR gamma transcriptional activity; Nuclear receptor ROR-gamma (Mus musculus), P51450; Drosophila S2 Gal4-RORgamma UAS-luciferase reporter, 20 h; Potency, µM (series often up to 53.6 µM), for the others: top-dose activity change, negative = inhibition, actives largely listed as inhibitors; actives 5.4% (n = 310,000); also: % is scaled to controls: 0 for no effect and ±100 for the full control effect; nearly all actives have a fitted effect of over 60% in size
Target sequence (P51450 whole entry, looked up, the tested form may be a part): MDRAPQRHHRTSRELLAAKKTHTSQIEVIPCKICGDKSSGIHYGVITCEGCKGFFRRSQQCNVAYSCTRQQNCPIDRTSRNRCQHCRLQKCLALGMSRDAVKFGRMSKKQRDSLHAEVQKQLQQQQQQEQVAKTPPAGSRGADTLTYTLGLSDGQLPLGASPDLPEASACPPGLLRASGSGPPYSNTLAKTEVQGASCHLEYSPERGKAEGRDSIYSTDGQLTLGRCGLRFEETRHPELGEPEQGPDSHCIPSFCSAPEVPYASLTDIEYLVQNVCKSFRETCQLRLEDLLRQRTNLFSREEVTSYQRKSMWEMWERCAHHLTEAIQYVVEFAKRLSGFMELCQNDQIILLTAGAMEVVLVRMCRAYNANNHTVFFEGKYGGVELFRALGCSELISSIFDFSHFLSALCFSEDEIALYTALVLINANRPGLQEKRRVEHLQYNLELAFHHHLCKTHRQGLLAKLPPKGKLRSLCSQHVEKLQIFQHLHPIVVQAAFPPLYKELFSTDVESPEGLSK
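Luciferase reporter read in Schneider cells carrying Gal4-RORγ (mouse) and UAS-Photinus luciferase; cells given compound 1 h before 700 uM copper sulfate induction, then incubated 20 h at ambient temperature.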
Mito fusion act: qHTS Assay for Small Molecule Inhibitors of Mitochondrial Division or Activators of Mitochondrial Fusion. S. cerevisiae fusion-defective mutant growth rescue, CellTiterGlo 48 h. Potency, µM (highest dose often 46.1 µM), inactives show at the top dose growth rescue (activation), actives largely listed as activators. actives 0.23% (n = 320,000); also: % of control where 0% means no effect; nearly all actives have a fitted effect of over 45% in size
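S. cerevisiae fusion-defective temperature-sensitive mutants (e.g. fzo1-1, mgm1-5) grown 48 h at 37C in YPEG (ethanol/glycerol non-fermentable) medium with 23 nl compound per well; growth rescue read as CellTiterGlo luminescence.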
* = called active by the depositor; [ ] = dose if it differs, or a comment. Hits are enriched below; roughly 5.5% of the tested compounds scored in any of these assays. Unless noted, calls follow the shape of the dose curve; as a rule, active = well fitted curve in the direction sought with a large enough effect; inconclusive = small, poorly fitted or top-dose-only effect, or another doubt; inactive = no such curve, though single readings can be large; an effect the other way counts as inactive or inconclusive. Potency is read from the fitted curve at half-maximal effect.

What do the screens show for `COc1ccc(CCNC(=O)CNC(=O)c2ccc(Br)o2)cc1OC`?
Integrin act MD: 14%; uPA surface inh: 0%; BCR signal inh: -3%; Mito fusion act: -4%

Results for c1ccc(-c2nc(-c3ccccn3)nc(-c3ccccn3)n2)nc1 ?
Integrin act MD: -14%; VP16 counter: -14%; uPA surface inh: -10%; BCR signal inh: -2%; RORgamma inh: -40%; Mito fusion act: -4%

Results for O=C(N/N=C/c1ccc(N2CCCCC2)o1)c1ccccc1 ?
Integrin act MD: -56%; VP16 counter: 5µM*; uPA surface inh: -14%; BCR signal inh: inconclusive; RORgamma inh: 5µM*; Mito fusion act: -3%

Results for CN(Cc1ccccc1)c1nc(CN2CCOCC2)nc2scc(-c3ccccc3)c12 ?
Integrin act MD: -25%; VP16 counter: inconclusive; uPA surface inh: 5%; BCR signal inh: inconclusive; RORgamma inh: 10µM*; Mito fusion act: inconclusive

Results for Cc1ccccc1Nc1c(-c2ccccn2)nc2c(C)cccn12 ?
Integrin act MD: -26%; VP16 counter: 7.9µM*; uPA surface inh: 2%; BCR signal inh: -1%; RORgamma inh: 4µM*; Mito fusion act: -10%

How did C=CCn1c(NCc2ccccc2OC)nc2ccccc21 do in these assays?
Integrin act MD: -6%; VP16 counter: -9%; uPA surface inh: inconclusive; BCR signal inh: inconclusive; RORgamma inh: inconclusive; Mito fusion act: -13%

Results for CCOc1ccccc1NC(=O)COc1cccnc1[N+](=O)[O-] ?
Integrin act MD: inconclusive; uPA surface inh: -3%; BCR signal inh: 3%

What do the screens show for `O=C(Cn1cncn1)c1ccccc1Br`?
Integrin act MD: 15%; VP16 counter: -15%; uPA surface inh: -6%; BCR signal inh: 7%; RORgamma inh: 13%; Mito fusion act: 0%

How did COc1ccc(C=NNC(=O)NN=Cc2ccc(OC)c(OC)c2)cc1OC do in these assays?
Integrin act MD: -6%; uPA surface inh: -14%

How did O=C(NC(=S)NCC1CCCO1)c1ccccc1 (stereo not given) do in these assays?
Integrin act MD: 2%; VP16 counter: inconclusive; uPA surface inh: 7%; BCR signal inh: inconclusive; RORgamma inh: inconclusive; Mito fusion act: 1%

Results for Cc1cc(C)cc(SCc2noc(C(=O)NC(C)C)c2C(=O)O)c1 ?
Integrin act MD: 5%; VP16 counter: inconclusive; uPA surface inh: -11%; BCR signal inh: 2%; RORgamma inh: inconclusive; Mito fusion act: 2%

How did CN1CCN(C(=S)NC(=O)c2cccc(S(=O)(=O)N(C)C)c2)CC1 do in these assays?
Integrin act MD: -3%; VP16 counter: inconclusive; uPA surface inh: -4%; BCR signal inh: 2%; RORgamma inh: 14µM*; Mito fusion act: 0%

Results for Cc1cccnc1CNC(=O)C1CCC(=O)N(CCc2cccc(F)c2)C1 (stereo not given) ?
Integrin act MD: -6%; VP16 counter: 14%; uPA surface inh: 5%; BCR signal inh: -15%; RORgamma inh: -38%; Mito fusion act: -7%

What do the screens show for `S=c1[nH]nc(-c2ccc(Cl)cc2Cl)n1-c1ccc2c(c1)OCCO2`?
Integrin act MD: 11%; VP16 counter: -10%; uPA surface inh: -6%; BCR signal inh: 0%; RORgamma inh: 3.5µM*; Mito fusion act: 7%

What do the screens show for `CCC1CCCCN1C(=S)NC(=O)c1ccc([N+](=O)[O-])cc1` (stereo not given)?
Integrin act MD: -9%; VP16 counter: 0.28µM*; uPA surface inh: -4%; BCR signal inh: 0%; RORgamma inh: 0.25µM*; Mito fusion act: 5%

How did O=C(NC(=S)Nc1ccccn1)c1ccccc1 do in these assays?
Integrin act MD: -9%; VP16 counter: inconclusive; uPA surface inh: inconclusive; BCR signal inh: inconclusive; RORgamma inh: inconclusive; Mito fusion act: 35µM*

Results for CC1CCCCN1C(=O)CSc1nnc(-c2cccnc2)o1 (stereo not given) ?
Integrin act MD: -19%; VP16 counter: 27%; uPA surface inh: -1%; BCR signal inh: -1%; RORgamma inh: 15%; Mito fusion act: 1%

What do the screens show for `CC1=CN2C(=N)/C(=C\c3cn(CCCOc4ccccc4)c4ccccc34)C(=O)N=C2S1`?
Integrin act MD: -1%; VP16 counter: 5µM*; uPA surface inh: 3%; BCR signal inh: -6%; RORgamma inh: 7.1µM*; Mito fusion act: 1%

What do the screens show for `Fc1ccc(COc2ccc(Cl)cc2/C=N/Nc2nc(N3CCCC3)nc(N3CCCC3)n2)cc1`?
Integrin act MD: 7%[7.66 µM]; VP16 counter: 5%; BCR signal inh: 2%; RORgamma inh: inconclusive; Mito fusion act: -1%

How did COc1ccc(S(=O)(=O)Nc2cc(Sc3ncn[nH]3)c(O)c3ccccc23)cc1 do in these assays?
VP16 counter: 7.1µM*; BCR signal inh: inconclusive; RORgamma inh: 5µM*; Mito fusion act: -16%

How did O=C(COc1cccc(Br)c1)NN=C1c2ccccc2-c2ccccc21 do in these assays?
Integrin act MD: 11%; VP16 counter: inconclusive; uPA surface inh: 2%; BCR signal inh: -1%; RORgamma inh: 20µM*; Mito fusion act: 4%

Results for CCOC(=O)Nc1ccc2c(c1)N(C(=O)CCN(CC)CC)c1ccccc1S2=O (stereo not given) ?
Integrin act MD: -30%; VP16 counter: 13µM*; uPA surface inh: 17%; BCR signal inh: inconclusive; RORgamma inh: inconclusive; Mito fusion act: -9%

What do the screens show for `O=C(c1cnccn1)N1CCC2(CC1)CN(c1cccc(-c3ccccc3)c1)C2`?
VP16 counter: 5µM*; RORgamma inh: -3%

How did O=C1/C(=C/c2ccncc2)SC(=S)N1C1CCS(=O)(=O)C1 (stereo not given) do in these assays?
Integrin act MD: -48%; VP16 counter: inconclusive; uPA surface inh: -12%; BCR signal inh: inconclusive; RORgamma inh: 11µM*; Mito fusion act: -6%

How did Cc1ccc(Nc2cc(C)nc3nnnn23)cc1 do in these assays?
Integrin act MD: 6%; VP16 counter: 5%; uPA surface inh: -1%; BCR signal inh: -14%; RORgamma inh: 0%; Mito fusion act: 6%

How did O=C1C2C(c3ccccc3)CC=CC2C(c2ccc3ccccc3c2)N1Cc1ccccc1 (stereo not given) do in these assays?
VP16 counter: 2%; RORgamma inh: 42%
